GCN5L2 inh – blocks human GCN5L2 histone acetyltransferase; 390,000 tested, 0.21% active; GCN5L2 HAT assay, ThioGlo1 CoA-SH fluorescence; Potency, µM (doses to about 58.9 µM), for the others: at the highest dose activity change, negative = inhibition, most hits filed as inhibitors; further: potency means the concentration at half of the fitted maximal effect; on the % scale 0 is the no-effect control and ±100 the full control effect
Target sequence (Q92830 whole entry, looked up): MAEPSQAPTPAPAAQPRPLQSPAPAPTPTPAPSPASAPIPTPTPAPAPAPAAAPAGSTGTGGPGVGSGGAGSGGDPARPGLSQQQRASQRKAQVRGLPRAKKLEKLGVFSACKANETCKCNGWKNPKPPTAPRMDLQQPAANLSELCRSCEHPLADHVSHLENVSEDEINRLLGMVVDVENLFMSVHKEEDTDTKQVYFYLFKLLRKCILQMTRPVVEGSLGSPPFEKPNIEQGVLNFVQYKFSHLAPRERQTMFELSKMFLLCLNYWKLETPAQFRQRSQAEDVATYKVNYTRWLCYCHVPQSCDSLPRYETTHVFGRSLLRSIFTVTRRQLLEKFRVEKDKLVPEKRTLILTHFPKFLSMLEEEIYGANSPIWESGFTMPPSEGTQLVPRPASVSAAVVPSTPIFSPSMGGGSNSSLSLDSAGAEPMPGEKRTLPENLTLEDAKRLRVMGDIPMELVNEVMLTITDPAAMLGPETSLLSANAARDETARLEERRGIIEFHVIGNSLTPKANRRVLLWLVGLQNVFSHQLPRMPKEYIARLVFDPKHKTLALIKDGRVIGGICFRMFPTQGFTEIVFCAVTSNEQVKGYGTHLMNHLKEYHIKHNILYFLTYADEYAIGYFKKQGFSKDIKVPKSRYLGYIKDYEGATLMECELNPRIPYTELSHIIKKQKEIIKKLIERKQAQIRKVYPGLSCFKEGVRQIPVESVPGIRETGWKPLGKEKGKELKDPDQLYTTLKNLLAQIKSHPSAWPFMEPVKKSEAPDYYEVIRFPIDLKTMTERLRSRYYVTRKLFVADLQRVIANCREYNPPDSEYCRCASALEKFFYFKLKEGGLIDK
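Titration-based screen in which CoA formation is detected via maleimide probe ThioGlo1 (50uM) turning fluorescent on thiol reaction; substrates H3(1-25) 75uM and acetyl-CoA 70uM, GCN5L2 20nM, 20 min incubation at room temperature.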
PLK1 PBD inh – inhibitors of human PLK1 polo-box domain binding. Plk1 PBD binding of FITC phosphopeptide, fluorescence polarization. Potency, µM, inactives show max response, negative = inhibition, hits mostly inhibitors. 360,000 tested, 2.8% active; further: potency means the concentration at half of the fitted maximal effect; series mostly up to about 57 µM; on the % scale 0 is the no-effect control and ±100 the full control effect; nearly all actives have a fitted effect of over 65% in size
JMJD2A Tudor – blocks the human JMJD2A Tudor domain | O75164 | AlphaScreen JMJD2A-Tudor / H3K4me3 peptide binding | Potency, µM (titrated, usually from 114 µM), inactives show at the top dose activity change, negative = inhibition, actives largely listed as inhibitors | 390,000 tested, 4.4% active; further: potency means the concentration at half of the fitted maximal effect; on the % scale 0 is the no-effect control and ±100 the full control effect; nearly all actives have a fitted effect of over 50% in size
HP1b binding inh – inhibitors of HP1-beta chromodomain binding to methylated histone tails; P83916; AlphaScreen HP1-beta / biotin-H3K9me3 peptide binding; Potency, µM (titrated, usually from 114 µM), for the others: top-dose activity change, negative = inhibition, most hits filed as inhibitors; 390,000 tested, 0.56% active; AID 540317; further: potency means the concentration at half of the fitted maximal effect; nearly all actives have a fitted effect of over 70% in size
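AlphaScreen: HP1-beta (50 nM) preformed 30 min with biotin-H3(1-18)K9me3 peptide (50 nM) in PBS pH 7.4, 0.01% Tween-20. Compound added for 30 min at RT, then streptavidin donor/nickel chelate acceptor beads (10 ug/mL) for 30 min.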
BAZ2B block – BAZ2B (human) inhibition; 360,000 tested, 4.4% active; Potency, µM (highest dose often 114 µM), for inactives: at the highest dose activity change, negative = inhibition, actives largely listed as inhibitors; AlphaScreen BAZ2B-H3K14Ac peptide displacement; further: potency means the concentration at half of the fitted maximal effect; on the % scale 0 is the no-effect control and ±100 the full control effect; nearly all actives have a fitted effect of over 60% in size
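AlphaScreen displacement of biotin-H3(5-23)K14Ac peptide (50 nM final) from BAZ2B (50 nM final) in PBS pH 7.4, 0.01% Tween-20; complex preformed 30 min RT, then compounds (top 110 uM) 30 min RT, beads 20 min dark.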
PI5P4K alpha inh – inhibitors of human PI5P4K alpha; PI5P4Kalpha enzyme, ADP-Glo luminescence, 60 min; active compounds read low; max response, %; 330,000 tested, 1.2% active; active means max response of -50% or lower; inconclusive means between -30% and -50%; inactive means -30% or higher; further: value at the top dose of about 77 µM; on the % scale 0 is the no-effect control and ±100 the full control effect
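Luminescence from ADP-Glo served as readout of PI5P4Kalpha activity in a qHTS format. Reaction: enzyme, substrate, compound, ATP at 5 microM final, 60 min at RT.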
Active calls of the source: *; ? = inconclusive; · = no result shown; ! = not confirmed by another sample; [ ] = dose if it differs, or a comment. Most compounds without a hit are left out; they make up all but 7% or so of the library. Unless noted, the call rests on the fitted dose curve; in most records, active means well fitted curve in the direction sought with a large enough effect; inconclusive means small, poorly fitted or top-dose-only effect, or another doubt; inactive means no such curve, though single readings can be large; an effect the other way counts as inactive or inconclusive.

SMILES	GCN5L2 inh	PLK1 PBD inh	JMJD2A Tudor	HP1b binding inh	BAZ2B block	PI5P4K alpha inh
Cc1[nH]c2ccc(-c3n[nH]c(=S)n3-c3ccccc3)cc2c1C	-4.1%	-13.8%	56.2µM*	?	-10.2%	-19.1
Cc1cccc(C)c1NC(=O)CCCCCC1NC(=O)NC1C (configuration not stated)	1.9%	1.5%	2.9%	52.9%	8.91µM*	7.4
Cc1ccccc1-n1ccnc1SCC(=O)Nc1cccc(S(=O)(=O)NC2=NCCC2)c1	-0.7%	-13.0%	-17.1%	2.1%	·	-4.8
Cc1nnsc1C(=O)Oc1ccc(Cl)cc1	-5.2%	·	-2.6%	2.8%	7.3%	·
CCCC1C(C#N)=C(N)Oc2n[nH]c(C(C)(C)C)c21 (configuration not stated)	-3.9%	6.7µM*	?	-3.5%	-3.2%	-28.7
Cc1ccccc1S(=O)(=O)/N=C(/c1ccccc1)N1CCOCC1	-17.1%	26.7µM*	31.6µM*	-9.3%	-8.2%	-52.4*
COc1ccc(C(F)(F)F)cc1N/C=C/c1nnnn1-c1ccc(C)cc1	-5.7%	-12.7%	-14.2%	24.3%	10.0%	7.2
CCCC1=NN2C(=N)/C(=C\c3cc(C)n(Cc4ccccc4)c3C)C(=O)N=C2S1	-5.8%	?	-23.6%	50.3%	-1.9%	0.5
CSc1ccc(/C=N/Nc2nc(C)cc(=O)[nH]2)cc1	-16.1%	-5.7%	?	15.0%	-5.7%	4.2
COc1cc(/C=N/NC(=O)CSc2n[nH]c(=O)[nH]c2=O)cc(OC)c1O	-8.6%	-5.7%	-3.5%	27.5%	1.8%	?
C/C(N)=C(/C#N)C(=O)CN1C(=O)NC(Cc2c[nH]c3ccccc23)C1=O (configuration not stated)	3.4%	-2.8%	-22.7%	21.3%	?	-66.3*
O=C(COC(=O)c1cc(Br)ccc1O)NCCC1=CCCCC1	·	-2.4%	·	·	·	3.4
COc1ccccc1CNC(=O)CNCCc1ccc(OC)c(OC)c1	-3.0%	-3.6%	22.4µM*	?	50.1µM*	-1.1
COc1ccc2c(COC(=O)CCS(=O)(=O)c3ccc(C)cc3)cc(=O)oc2c1	4.9%	-7.2%	-16.9%	37.7%	10.6%	-8.5
C/C(=N\NC(=O)c1cc2ccccc2cc1O)c1ccc(C)o1	-21.6%	0.6%	-33.3%	7.1%	-10.1%	-60.6*
Cc1ccccc1N1CCN(C(=S)c2ccc(-c3ccc([N+](=O)[O-])cc3)o2)CC1	-8.6%	?	?	?	7.94µM*	-10.9
CN(C)N1C(=O)CC(C)(c2ccc([N+](=O)[O-])cc2)C1=O (configuration not stated)	-3.0%	1.8%	-5.5%	41.7%	4.5%	-2.4
c1ccc(-c2ccc(C3=Nn4c(Cn5nnc6ccccc65)nnc4SC3)cc2)cc1	?	4.74µM*	?	15.8µM*	5.6%[57.1 µM]	?
COc1cc2c(cc1OC)CN(CC(=O)Nc1ccc3c(c1)OCO3)CC2	-0.8%	0.3%	-15.0%	6.5%	-28.2%	-17.6
CNC(=O)C1CCC(Cn2c(=O)c3sccc3n(CC(=O)NCc3ccccc3)c2=O)CC1 (configuration not stated)	10.9%	·	8.7%	69.1%	4.2%	·
NNc1ccc([N+](=O)[O-])c2[nH][nH]c(=O)c12	·	23.8µM*	·	·	·	-82.6*
CC(=O)Nc1ccc(NC(=O)COc2ccc(Br)cc2C)cc1	-0.3%	-3.0%	-12.5%	9.6%	1.4%	-2.3
CCCN(C(=O)c1cc2c(s1)-c1ccccc1OC2)c1ccc(C(C)C)cc1	-7.1%	·	62.5%	80.6%	42.3%	·
CCN1CCN(Cc2ccc(OCc3ccccc3)cc2)CC1	-15.2%	-8.0%	-11.5%	47.1%	-26.0%	·
CCOC(=O)CC1C(=O)NCCN1C(=O)c1ccc(C)cc1 (configuration not stated)	-2.3%	4.3%	-11.6%	24.1%	-10.2%	-1.1
SMILES	GCN5L2 inh	PLK1 PBD inh	JMJD2A Tudor	HP1b binding inh	BAZ2B block	PI5P4K alpha inh
Cc1ccc(-n2[nH]c(C)c(C=Nc3ccc(S(=O)(=O)Nc4nc(C)cc(C)n4)cc3)c2=O)c(C)c1	-5.8%	-1.6%	?	1.5%	-3.1%	2.1
CC1CCc2c(nc3ncnn3c2NCCN(C)C)C1 (configuration not stated)	-8.9%	?	56.2µM*	12.1%	-25.5%	3.1
O=C(/C=C/c1ccc(NC(=O)c2ccccc2-c2ccccc2C(=O)O)cc1)c1ccccc1	?	-16.1%	-31.6%	18.3%	?	-17.7
COc1ccc(S(=O)(=O)N2CCOCC2)cc1NC(=O)CN1C(=O)NC2(CCCC2)C1=O	1.0%	-0.1%	4.4%	41.3%	53.6%	-0.5
COc1ccccc1NC(=O)CSc1n[nH]c(-c2ccccn2)n1	-1.8%	-2.5%	3.55µM*	23.4%	4.47µM*	-2.7
Cc1cccc(CC(=O)NCCN2CCCCC2)c1	-10.9%	-8.2%	-5.5%	5.7%	-13.4%	-12.8
O=c1[nH]c(SCc2ccc(Cl)cc2)nc2[nH]ncc12	-5.4%	-14.5%	-14.7%	22.5%	-2.0%	-24.3
COc1cc(C)c(S(=O)(=O)N2CCCC2)cc1C(C)C	-6.9%	26.7µM*	3.7%	-11.8%	0.0%	0.0
O=C(Nc1nnc(S(=O)(=O)N2CCCCCC2)s1)c1ccccc1Br	1.9%	-4.8%	12.6µM*!	39.7%	14.1µM*!	-9.4
COc1cccc(-n2c(=O)c3c(C)c(C)sc3n(CC(=O)NCCc3ccc(OC)c(OC)c3)c2=O)c1	2.1%	·	-9.2%	20.8%	-5.8%	·
O=C1NC(=S)NC(=O)C1=Cc1ccccc1C(=O)O	·	23.8µM*	25.1µM*	-19.5%	·	-73.0*
Cn1nnnc1SCC1=C(C(=O)O)N2C(=O)C(NC(=O)C(O)c3ccccc3)C2SC1 (configuration not stated)	9.8%	·	·	·	·	·
CCOc1ccc(/C(O)=C2/C(=O)C(=O)N(c3ccccn3)C2c2ccc(C)cc2)c(C)c1 (configuration not stated)	?	-11.8%	35.5µM*	?	0.8%	-6.1
Cc1ccc(-n2c3nc(=O)[nH]c(=O)c-3cc3cc([N+](=O)[O-])ccc32)cc1	-4.9%	16.8µM*	-18.5%	-0.9%	0.2%	-11.7
COc1ccc(C(=O)N2CCN(C3CCCCC3)CC2)cc1OC	-1.3%	-12.7%	28.2µM*	?	50.1µM*	-7.6
CCc1nnc(NC(=O)CSCc2cc(=O)n3nc(C)sc3n2)s1	-5.1%	3.36µM*	17.8µM*	24.3%	-12.5%	?
Cc1cccc(N2CCN(c3ncnc4c3nc3n4CCCCC3)CC2)c1C	-3.1%	·	-10.9%	14.7%	-14.5%	·
CC1(C)Cc2c(cnn2-c2ccccc2)C(NC(=O)c2ccc[n+]([O-])c2)C1 (configuration not stated)	-6.4%	-5.1%	2.2%	28.4%	8.9%	4.9
CCOC(=O)c1sc2nc3n(c(=O)c2c1C)CCC(C)CC3 (configuration not stated)	-4.2%	29.9µM*	-13.5%	-10.1%	10.9%	·

High-throughput results (PubChem)
